From ChEMBL document CHEMBL3988442, “University of Dundee, Small-Polar-MMV Screening Library” (2021)
For some of these results: Measured potencies and affinities stand elsewhere.

Legend:
Parameters in all cases: scale not given: direction of the effect not stated beside the values
[1] = target: Protein translocase subunit SecA (Escherichia coli (strain K12)) (UniProt P10408); experiment: Assay to Identify E. coli SecA ATPase Inhibitors; type: functional; details: 30 µM
[2] = target: T1, Ubiquitin-activating enzyme e1, putative (Leishmania donovani (strain BPK282A1)) (UniProt E9BSI1); experiment: Leishmania donovani Ubiquitin Activating Enzyme (LdE1); type: functional; details: 30 µM
T1 sequence (whole entry): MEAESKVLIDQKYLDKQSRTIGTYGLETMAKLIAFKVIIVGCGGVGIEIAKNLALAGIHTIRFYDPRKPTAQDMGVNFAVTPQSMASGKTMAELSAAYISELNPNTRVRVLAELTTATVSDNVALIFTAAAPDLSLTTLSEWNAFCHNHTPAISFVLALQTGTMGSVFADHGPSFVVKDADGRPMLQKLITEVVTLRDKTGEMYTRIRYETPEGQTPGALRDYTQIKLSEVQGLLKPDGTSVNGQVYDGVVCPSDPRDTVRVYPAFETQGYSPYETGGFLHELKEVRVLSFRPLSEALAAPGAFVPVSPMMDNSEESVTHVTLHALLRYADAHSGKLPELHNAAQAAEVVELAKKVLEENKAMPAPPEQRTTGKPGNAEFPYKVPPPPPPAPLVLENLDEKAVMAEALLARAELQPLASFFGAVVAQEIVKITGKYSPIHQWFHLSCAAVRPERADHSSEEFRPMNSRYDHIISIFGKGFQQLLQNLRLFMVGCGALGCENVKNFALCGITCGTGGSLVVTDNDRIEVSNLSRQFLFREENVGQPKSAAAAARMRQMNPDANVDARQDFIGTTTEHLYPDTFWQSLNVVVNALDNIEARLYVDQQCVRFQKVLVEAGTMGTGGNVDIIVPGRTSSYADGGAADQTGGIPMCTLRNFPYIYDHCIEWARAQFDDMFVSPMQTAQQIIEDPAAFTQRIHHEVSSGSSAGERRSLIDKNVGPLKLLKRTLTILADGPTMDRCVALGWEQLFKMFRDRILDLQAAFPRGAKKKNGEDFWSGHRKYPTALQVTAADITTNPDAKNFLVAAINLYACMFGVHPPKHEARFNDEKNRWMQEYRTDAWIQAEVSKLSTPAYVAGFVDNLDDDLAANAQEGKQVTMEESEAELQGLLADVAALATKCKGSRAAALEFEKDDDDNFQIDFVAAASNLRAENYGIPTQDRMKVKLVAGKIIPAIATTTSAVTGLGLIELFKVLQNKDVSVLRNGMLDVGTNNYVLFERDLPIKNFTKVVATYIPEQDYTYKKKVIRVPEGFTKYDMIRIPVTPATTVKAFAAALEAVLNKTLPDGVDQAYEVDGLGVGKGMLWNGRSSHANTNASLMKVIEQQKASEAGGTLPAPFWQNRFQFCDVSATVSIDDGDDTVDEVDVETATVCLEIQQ

[3] = target: AMP-activated protein kinase, AMPK (Homo sapiens) (UniProt P54646+O43741+P54619+Q9UGJ0+Q9Y478+Q13131+Q9UGI9); experiment: AMP-dependent Kinase enzyme assay. An in vitro enzyme assay that detects ADP turnover that is directly proportional to AMPK activity. This uses naive AMPK that is activated during the assay with MK-8722; type: functional; details: 30 µM
[4] = target: Sialic acid-binding Ig-like lectin 9 (Homo sapiens) (UniProt Q9Y336); experiment: Hs-Siglec9 ALPHAscreen SOP 20170721; details: 10 µM
Chain of Sialic acid-binding Ig-like lectin 9 (Homo sapiens) (Q9Y336 whole entry): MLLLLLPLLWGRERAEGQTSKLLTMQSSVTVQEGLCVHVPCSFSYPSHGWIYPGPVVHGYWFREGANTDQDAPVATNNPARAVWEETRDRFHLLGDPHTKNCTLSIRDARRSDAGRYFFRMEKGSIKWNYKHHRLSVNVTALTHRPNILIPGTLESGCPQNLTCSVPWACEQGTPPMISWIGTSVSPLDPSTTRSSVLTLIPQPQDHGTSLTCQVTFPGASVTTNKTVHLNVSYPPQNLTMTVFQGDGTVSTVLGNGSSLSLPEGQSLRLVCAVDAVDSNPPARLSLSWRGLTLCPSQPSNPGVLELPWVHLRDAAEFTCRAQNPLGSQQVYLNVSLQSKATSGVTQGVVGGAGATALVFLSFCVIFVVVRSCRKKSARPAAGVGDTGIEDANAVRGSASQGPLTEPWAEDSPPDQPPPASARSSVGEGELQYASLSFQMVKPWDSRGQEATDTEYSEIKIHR

[5] = tested on: Trypanosoma cruzi; experiment: Trypanosoma cruzi phosphomannomutase and mannose-1-phosphate guanylyltransferase assay; type: functional; details: 10 µM
[6] = target: T2, Arginase-2, mitochondrial (Homo sapiens) (UniProt P78540); experiment: in vitro enzyme assay to detect the production of urea directly proportional to the activity of Arginase II; type: functional; details: 33.3 µM; note: in the data most compounds retested in dose-response had high values
T2 sequence (whole entry): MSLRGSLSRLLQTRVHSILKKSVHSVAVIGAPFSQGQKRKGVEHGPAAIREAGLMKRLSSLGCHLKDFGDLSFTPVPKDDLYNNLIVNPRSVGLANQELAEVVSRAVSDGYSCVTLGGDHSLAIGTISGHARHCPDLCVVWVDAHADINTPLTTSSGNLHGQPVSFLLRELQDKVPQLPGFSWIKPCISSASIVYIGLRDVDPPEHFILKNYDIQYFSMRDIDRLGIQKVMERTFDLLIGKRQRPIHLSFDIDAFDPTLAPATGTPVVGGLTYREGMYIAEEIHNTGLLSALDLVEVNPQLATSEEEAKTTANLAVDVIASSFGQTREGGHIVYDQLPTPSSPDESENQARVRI

[7] = target: T3, Proteasome subunit beta (Trypanosoma cruzi) (UniProt O96673); experiment: Trypanosoma cruzi proteasome chymotrypsin-like activity (TcProtChymo) assay.; note: in the data most compounds retested in dose-response had high values; type: functional; details: 9.37 µM
T3 sequence (whole entry): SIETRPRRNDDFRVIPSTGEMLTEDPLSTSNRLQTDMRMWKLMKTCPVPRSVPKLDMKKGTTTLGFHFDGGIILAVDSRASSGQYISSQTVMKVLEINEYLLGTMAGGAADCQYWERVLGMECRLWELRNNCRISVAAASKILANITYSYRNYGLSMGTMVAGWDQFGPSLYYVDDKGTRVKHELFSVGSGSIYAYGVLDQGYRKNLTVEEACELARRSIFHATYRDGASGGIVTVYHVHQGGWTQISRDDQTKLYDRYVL

[8] = species: Homo sapiens; experiment: To identify inhibition of the IFN signalling (Jak-Stat) pathway via expression of an eGFP reporter gene under the control of an IFN-stimulated response element (ISRE) containing MxA promoter.; type: functional; details: 30 µM
[9] = target: T4, Tyrosyl-tRNA synthetase, putative (Trypanosoma cruzi (strain CL Brener)) (UniProt Q4DSP6); experiment: Trypanosoma cruzi tyrosyl tRNA synthetase (TcYRS) _High Tyrosine SOP; type: functional; details: 30 µM; note: in the data most compounds retested in dose-response had high values
T4 sequence (whole entry): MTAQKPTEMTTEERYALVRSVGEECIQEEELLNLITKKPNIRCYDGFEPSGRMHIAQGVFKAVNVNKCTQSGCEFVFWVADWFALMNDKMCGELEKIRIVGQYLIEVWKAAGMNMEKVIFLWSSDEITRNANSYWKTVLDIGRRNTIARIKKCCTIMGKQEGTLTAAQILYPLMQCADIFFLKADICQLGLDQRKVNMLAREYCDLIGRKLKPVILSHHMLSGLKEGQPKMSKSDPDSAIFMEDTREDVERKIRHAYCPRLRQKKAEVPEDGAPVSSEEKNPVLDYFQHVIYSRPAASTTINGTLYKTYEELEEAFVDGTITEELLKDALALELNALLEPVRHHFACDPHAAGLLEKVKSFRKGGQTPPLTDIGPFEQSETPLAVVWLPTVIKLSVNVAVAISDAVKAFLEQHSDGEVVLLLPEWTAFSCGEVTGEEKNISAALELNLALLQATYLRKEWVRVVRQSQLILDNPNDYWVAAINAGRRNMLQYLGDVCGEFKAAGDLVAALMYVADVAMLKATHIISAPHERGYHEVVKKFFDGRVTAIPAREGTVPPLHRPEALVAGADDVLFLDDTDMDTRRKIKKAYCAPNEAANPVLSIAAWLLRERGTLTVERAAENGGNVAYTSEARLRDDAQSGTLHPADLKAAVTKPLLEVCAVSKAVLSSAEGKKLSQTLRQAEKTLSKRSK

[10] = target: T4, Tyrosyl-tRNA synthetase, putative (Trypanosoma cruzi (strain CL Brener)); experiment: Trypanosoma cruzi tyrosyl tRNA synthetase (TcYRS) SOP; type: functional; details: 30 µM
[11] = target: Chromo domain-containing protein 1 (Saccharomyces cerevisiae (strain ATCC 204508 / S288c) (Baker's yeast)) (UniProt P32657); experiment: ScCHD-1 Enzyme Inhibition Assay; type: functional; details: 30 µM; note: in the data most compounds retested in dose-response had high values
Chain of Chromo domain-containing protein 1 (Saccharomyces cerevisiae (strain ATCC 204508 / S288c) (Baker's yeast)) (P32657 whole entry, the tested form may be a part): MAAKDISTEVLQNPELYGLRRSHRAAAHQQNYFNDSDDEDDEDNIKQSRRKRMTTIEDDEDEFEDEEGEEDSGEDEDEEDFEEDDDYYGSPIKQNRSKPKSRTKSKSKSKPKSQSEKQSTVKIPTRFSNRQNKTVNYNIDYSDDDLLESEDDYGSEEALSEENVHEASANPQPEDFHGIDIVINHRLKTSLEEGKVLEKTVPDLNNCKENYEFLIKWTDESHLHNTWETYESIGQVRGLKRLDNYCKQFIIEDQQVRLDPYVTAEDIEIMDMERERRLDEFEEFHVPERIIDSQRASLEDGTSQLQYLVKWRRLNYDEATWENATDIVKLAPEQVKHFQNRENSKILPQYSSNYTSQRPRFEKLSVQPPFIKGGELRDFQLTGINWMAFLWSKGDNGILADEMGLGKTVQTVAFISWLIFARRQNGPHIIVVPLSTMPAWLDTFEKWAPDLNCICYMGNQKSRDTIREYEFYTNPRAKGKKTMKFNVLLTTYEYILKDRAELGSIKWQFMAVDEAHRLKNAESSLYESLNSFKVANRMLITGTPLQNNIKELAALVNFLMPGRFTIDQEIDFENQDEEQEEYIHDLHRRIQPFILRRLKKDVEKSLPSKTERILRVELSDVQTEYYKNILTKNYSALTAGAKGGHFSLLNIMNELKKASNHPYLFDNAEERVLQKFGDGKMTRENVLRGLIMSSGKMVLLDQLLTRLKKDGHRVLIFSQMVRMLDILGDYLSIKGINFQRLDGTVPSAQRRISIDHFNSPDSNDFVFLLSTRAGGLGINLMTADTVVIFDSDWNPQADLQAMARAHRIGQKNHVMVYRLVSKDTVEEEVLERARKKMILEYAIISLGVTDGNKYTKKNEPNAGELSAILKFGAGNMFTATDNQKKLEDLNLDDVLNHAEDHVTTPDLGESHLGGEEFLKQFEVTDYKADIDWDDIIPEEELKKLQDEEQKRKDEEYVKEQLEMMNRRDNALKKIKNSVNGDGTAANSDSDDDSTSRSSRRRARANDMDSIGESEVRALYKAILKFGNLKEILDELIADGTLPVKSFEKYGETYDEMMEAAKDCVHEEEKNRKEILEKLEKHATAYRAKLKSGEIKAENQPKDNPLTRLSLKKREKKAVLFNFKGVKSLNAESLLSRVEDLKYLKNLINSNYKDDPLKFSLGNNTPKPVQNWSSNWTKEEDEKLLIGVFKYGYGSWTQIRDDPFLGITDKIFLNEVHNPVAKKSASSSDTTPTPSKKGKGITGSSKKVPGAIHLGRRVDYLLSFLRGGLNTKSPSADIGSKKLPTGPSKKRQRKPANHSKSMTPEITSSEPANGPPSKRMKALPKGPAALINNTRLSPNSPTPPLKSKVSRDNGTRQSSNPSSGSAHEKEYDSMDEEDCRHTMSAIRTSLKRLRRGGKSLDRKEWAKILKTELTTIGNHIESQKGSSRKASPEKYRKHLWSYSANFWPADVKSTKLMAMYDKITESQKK

Chain of Protein translocase subunit SecA (Escherichia coli (strain K12)) (P10408 whole entry): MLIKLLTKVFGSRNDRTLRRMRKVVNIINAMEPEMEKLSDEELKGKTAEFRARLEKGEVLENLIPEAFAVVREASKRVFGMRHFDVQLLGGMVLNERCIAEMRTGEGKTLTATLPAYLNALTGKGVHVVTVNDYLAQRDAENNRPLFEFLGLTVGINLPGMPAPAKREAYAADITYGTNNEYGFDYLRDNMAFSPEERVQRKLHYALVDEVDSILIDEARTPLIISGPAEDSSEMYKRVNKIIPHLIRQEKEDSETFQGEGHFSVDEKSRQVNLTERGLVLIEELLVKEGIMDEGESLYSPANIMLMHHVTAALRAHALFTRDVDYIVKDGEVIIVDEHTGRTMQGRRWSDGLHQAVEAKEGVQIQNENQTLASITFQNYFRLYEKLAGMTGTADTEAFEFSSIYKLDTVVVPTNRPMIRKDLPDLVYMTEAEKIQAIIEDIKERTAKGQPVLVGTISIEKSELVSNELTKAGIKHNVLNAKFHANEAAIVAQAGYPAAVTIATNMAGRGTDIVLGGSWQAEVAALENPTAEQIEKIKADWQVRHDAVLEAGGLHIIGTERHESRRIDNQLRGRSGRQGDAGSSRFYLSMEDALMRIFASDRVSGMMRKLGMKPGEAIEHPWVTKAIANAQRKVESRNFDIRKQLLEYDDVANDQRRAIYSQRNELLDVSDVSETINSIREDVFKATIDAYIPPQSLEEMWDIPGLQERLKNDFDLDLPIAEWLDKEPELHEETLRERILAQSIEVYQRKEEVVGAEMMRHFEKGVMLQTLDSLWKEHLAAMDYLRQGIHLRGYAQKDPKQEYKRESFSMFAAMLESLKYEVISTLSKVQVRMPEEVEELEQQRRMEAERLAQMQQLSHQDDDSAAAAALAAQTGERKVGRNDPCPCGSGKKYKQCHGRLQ

Row | Structure (SMILES) | Percent Effect [1] [%] | Percent Effect [2] [%] | Percent Effect [3] [%] | Percent Effect [4] [%] | Percent Effect [5] [%] | Percent Effect [6] [%] | Percent Effect [7] [%] | Percent Effect [8] [%] | Percent Effect [9] [%] | Percent Effect [10] [%] | Percent Effect [11] [%]
1 | CCN1CCN(S(=O)(=O)c2cc(Cl)c(Cl)cc2C)CC1 | -2.56 | 2.6 | 5.2 | 3.88 | -3.83 | -4.14 | -4.99 | -8.04 | -28 | 1.24 | 3.26
2 | CS(=O)(=O)N1Cc2nccn2CC(Cn2ncccc2=O)C1 (configuration not stated) | -1.2 | 13.3 | 3.55 | 5.03 | -5.79 | -26 | 7.18 | 0.368 | 3.12 | 12.5 | -4.85
3 | Cc1ccc(CC(=O)N2CCCC(c3cc(C)[nH]n3)C2)cn1 (configuration not stated) | -4.35 | 13.5 | -1.96 | 17.6 | 5.66 | -4.25 | 3.77 | 12.1 | 3.96 | 15.8 | -0.933
4 | Cc1nc(CN(C)C2CCN(Cc3sc(C)nc3C)C2)no1 (configuration not stated) | -3.5 | 7.89 | -14.6 | 4.01 | 7.38 | 0 | 20.6 | 2.16 | 4.43 | 11.1 | -3.08
5 | COCCNc1nc2c(c(NCc3ccncc3)n1)CCNCC2 | 1.06 | 0 | -4.61 | 0.0545 | 3.28 | -3.81 | 13.8 | 5.66 | 5.82 | 7.32 | -2.76
6 | CC(CCN1CCn2nc(CNC(=O)N(C)C)cc2C1)c1ccccc1 (configuration not stated) | -0.0552 | 5.41 | -1.77 | 16.6 | 4.25 | 8.1 | 6.9 | 16.3 | 6.88 | 19.5 | -3.46
7 | COCCN1CC[C@@H](O)[C@@H]1Cc1ccccc1 | 1.28 | 6.67 | 2.24 | 0.614 | -10.4 | -8.63 | 10.7 | -7.47 | 2.12 | 0 | -7.73
8 | CCn1nc(CNC(=O)C2CC(=O)N(C3CCCC3)C2)c2ccccc21 (configuration not stated) | -9.13 | 2.7 | 3.05 | 28.4 | -1.74 | -2.86 | 3.79 | 10.4 | -0.529 | 2.44 | -3.19
9 | c1cnn(CC2CN(c3ncnc4sccc34)CCO2)c1 (configuration not stated) | -4.4 | 2.7 | 2.36 | -2.57 | 1.37 | 2.08 | 17.8 | 52.9 | 12.9 | 15.8 | -4.89
10 | COc1cccc(-n2c(C)cc(C(=O)O)c2C)c1 | -4.92 | 20.2 | -3.83 | -8.51 | -6.52 | 2.28 | 10.7 | 31.6 | -0.493 | 3.8 | -2.26
11 | CC(NC(=O)c1ccc2c(c1)OCC(=O)N2)c1ccccc1F (configuration not stated) | -5.46 | 18.4 | 22 | 2 | 1.03 | -0.719 | 9.39 | -9.89 | 10.3 | 18.5 | -4.32
12 | OC1CCN(Cc2c(C3CCCNC3)[nH]c3ncccc23)CC1 (configuration not stated) | -5.49 | 12.2 | 11.9 | 5.12 | -5.93 | -3.94 | 8.42 | -1.37 | -5.38 | 9.09 | -6.12
13 | CC(OCC(F)(F)F)C(=O)NCc1ccc(-n2cncn2)nc1 (configuration not stated) | -1.15 | 18.2 | 0.466 | -5.68 | 4.8 | -22.5 | 8.16 | 21.5 | 7.62 | 23.5 | -24
14 | CSc1ncccc1C(=O)N1C[C@H]2CC[C@@H]1CN(c1ncccn1)C2 | -4.71 | 7.79 | 4.3 | 12.7 | 1.87 | -31.7 | 6.82 | -0.196 | 7.53 | 11.1 | -5.74
15 | Cc1cnn(CC(C)NCc2csc(-c3ccsc3)n2)c1 (configuration not stated) | -3.78 | -3.8 | -1.07 | 0.382 | 0.923 | -1.94 | 28.1 | 12.5 | 6.25 | 12.7 | -20.9
16 | CCc1nc(NS(=O)(=O)c2ccc(F)cc2C)no1 | -4.36 | -2.67 | -5.09 | 21.3 | 8.67 | -0.521 | -0.872 | 15.9 | 0.546 | 6.17 | -1.94
17 | Cc1cc(C)n(CC2CCCCN2CC(=O)Nc2cccnc2)n1 (configuration not stated) | -6.69 | 13.3 | -13.7 | 36.3 | 9.25 | 12.5 | -1.74 | 6.67 | 0.546 | 16.1 | -6.32
